Compound activity from PubChem BioAssay.
This is a sample that favours compounds with a hit; in the whole collection about 1.1% have one here.
BJeLR lethal = BJeLR cell viability loss; BJeLR (HRASV12) viability, CellTiter-Glo ATP luminescence, 48 h; inhibition, % (no concentration beside the values); 0.17% of 300,000 active; in the data active means inhibition above about 50%
3CLpro inhibitor = SARS-CoV 3CLpro protease inhibition; P0C6X7; recombinant SARS-CoV 3CLpro, quenched FRET peptide cleavage; inhibition, % at 6 µM; 0.14% of 290,000 active; AID 1706; in the data active means inhibition above about 12%
VHR inh abs = DUSP3 (human) phosphatase inhibition | recombinant VHR phosphatase, pNPP absorbance | inhibition, % at 13.3 µM | 0.52% of 290,000 active | AID 1654; in the data active means inhibition above about 50%
PrPC surface inh = inhibitors of human cell surface prion protein PrPC. P04156. TR-FRET read-out. inhibition, % at 13.8 µM. 0.43% of 370,000 active. AID 720596; in the data active means inhibition above about 24%
PrPC TRFRET cf = cell surface PrPC inhibition, TR-FRET confirmation | shares compounds with PrPC surface inh | AID 743200 | cell surface PrPC level | inhibition, % at 13.8 µM | 65% of 1,500 active; in the data active means inhibition above about 25%
LD9 tox = counter-screen for PrPc inhibitors: cytotoxicity in LD9 cells; 29% of 1,500 active; luminescence viability; shares compounds with PrPC surface inh; inhibition, % at 13.8 µM; in the data active means inhibition above about 9.5%
A number is an active result; 0 = inactive; - = no result given.

SMILES	BJeLR lethal	3CLpro inhibitor	VHR inh abs	PrPC surface inh	PrPC TRFRET cf	LD9 tox
COc1ccc(-c2nc3ccc(Br)cn3c2Cc2cccc(Cl)c2)cc1OC	-	-	-	27	61	0
COc1ccc(NC(=O)CCNC(=O)N2CC(=O)Nc3ccccc32)cc1	-	-	-	0	-	-
CC1C(=O)N(Cc2cn(CCC3OCCCO3)nn2)CCS(=O)(=O)N1Cc1ccc(-c2cccc(CO)c2)cc1 (stereo unspecified)	-	-	-	0	-	-
O=C(Nc1ccc(OCc2ccccc2)cc1)c1cccs1	0	0	0	25	0	0
CN(C)S(=O)(=O)Oc1cccc(C(=O)Nc2ccc(Cl)cc2)c1	0	0	0	27	29	12
CCOC(=O)c1c(/N=C/N(C)C)sc(/C=N/Nc2ccccc2)c1-c1ccccc1	0	0	0	53.7	39.8	0
O=C(NCCc1c[nH]c2ccccc12)OCc1cn(Cc2cccc(C(F)(F)F)c2)nn1	-	-	-	0	-	-
Cc1cc(NC(=O)c2sc(Nc3ccc(F)cc3)nc2N)no1	0	0	0	25.8	25.8	12.6
COc1cc(NS(=O)(=O)c2ccc(NC(=O)/C=C/C(=O)O)cc2)nc(OC)n1	0	0	0	0	-	-
COc1cccc(S(=O)(=O)Nc2ccc3c(c2)C(=O)N(C)C[C@H](OC)[C@H](C)CN[C@@H](C)CO3)c1	-	-	-	0	-	-
Cc1cc([N+](=O)[O-])nn1Cc1ccc(C(=O)N/N=C/c2ccc(F)cc2)cc1	0	0	0	0	-	-
OCCCNc1ncnc2c1ncn2[C@H]1CN(Cc2ccc3c(c2)OCO3)C[C@@H](CO)O1	-	-	-	0	-	-
CCN(CC)C(=O)Cn1cc(S(=O)(=O)CC(=O)NCc2ccccc2)c2ccccc21	0	0	0	0	-	-
CC(=O)Nc1ccc(C(=O)OCC(=O)NC2CCCCCC2)cc1	-	-	-	0	-	-
COc1cc2[nH]c(=S)nc(NCC3CCCO3)c2cc1OC (stereo unspecified)	0	0	0	0	-	-
O=c1[nH]c2cc3c(cc2cc1CN(CC1CCCO1)S(=O)(=O)c1ccccc1)OCCO3 (stereo unspecified)	0	0	0	54.6	0	0
Nc1ncnc2c1ncn2[C@@H]1O[C@H](CO)[C@@H](O)[C@H]1O	0	0	0	0	-	-
CC1=CC2OC3CC4OC(=O)C=CC=CC(C(C)O)OCC(O)C5(C)OC5C(=O)OCC2(CC1O)C4(C)C31CO1 (stereo unspecified)	-	-	-	89	96	60
Cc1cccc(NC(=O)c2cc(S(=O)(=O)N3CCc4ccccc43)cn2C)c1C	0	0	0	44.2	0	0
CC(C)C[C@H](NC(=O)c1[nH]cnc1C(=O)N[C@H](C)c1ccccc1)C(=O)OC(C)(C)C	0	0	0	27	0	0
O=C(CCc1ccccc1)Nc1cccc(NC(=O)CCc2ccccc2)c1	0	0	0	25	0	0
CSc1ccccc1NS(=O)(=O)c1ccc2c(c1)OCCO2	0	0	0	0	-	-
Oc1ccc(/C=N/Nc2nccnc2Cl)c(O)c1	68.0	0	0	24.7	33.2	23.9
CCc1ccc(NC(=O)CC2C(=O)NCCN2C(=O)c2ccc(F)cc2)cc1 (stereo unspecified)	0	0	0	0	-	-
COc1ccc(C(=O)N/N=C(\c2ccccc2)c2ccccn2)cc1	0	0	0	27.7	26.2	38.7
COC(=O)CSc1cnc2ccccc2n1	0	0	0	0	-	-
CC1(Cc2ccc(OC(F)(F)F)cc2)C(=O)Nc2ccc(S(=O)(=O)NC3CCCCC3)cc21 (stereo unspecified)	-	-	-	36	30	11
Cc1ccc(Cc2c(-c3ccc(C#N)cc3)nc3ccc(Br)cn23)cc1	-	-	-	42.1	46.7	0
